# Measured values: PubChem BioAssay (EPA / NIEHS)
# Where “and” joins values, the source holds several entries; their conditions need not be identical. Equal values may be shown once. The source holds several records for some structures; these can differ, active in one and inactive in another. Calls of active or inactive are those of the source. The calls were made as follows: active = hit-call score of the fitted dose curve at least 0.9, where 1 is the maximum; inactive = score below 0.9.
# Experiments:
# [1] = BSK_BT_PBMCCytotoxicity: PBMC Cytotoxicity Assessment in the BioMAP Diversity Plus: BT Assay (AID 2284225); conditions: primary human B cells with PBMC;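 also: PBMC viability measured by Alamar Blue dye reduction fluorescence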
# Outline: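 75,000 cells/well; cpd 1 h → SEB + TSST-1 (20 ng/mL final each) → 90 h → Alamar Blue 6 h → fluor. 546/580 nm. DMSO = neg. control/baseline.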
# [2] = read-out: Secreted IgG (sIgG), gene 3500; assay: BSK_BT_sIgG: BioMAP Diversity Plus: BT Assay for Secreted IgG (sIgG) Biomarker Activity (AID 2284226); conditions: primary human B cells with PBMC
# Outline: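 B cells co-cultured with PBMC were dosed with chemical and secreted IgG quantified by ELISA at 24 h. Activity was fitted in the positive direction relative to DMSO as negative control and baseline.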
# [3] = BSK_BT_Bcell_Proliferation: Viability Assessment in the BioMAP Diversity Plus: BT Assay for B cell Proliferation (AID 2284227); conditions: primary human B cells with PBMC
# Outline: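 Human B cell/PBMC co-culture; test chemical added; 72 h; TCA fix (10%), 0.1% SRB stain, A560 for total protein as a proliferation read-out; positive-direction fit vs DMSO baseline.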
# [4] = CCTE_Mundy_HCI_Cortical_Synap_Neur_Matur_NeuriteLength: CCTE's Synaptogenesis and Neurite Maturation Assay in rat cortical cells for Neurite Length, Mundy Lab (AID 2284214)
# Protocol: (§1) CCTE_Mundy_HCI_Cortical_Synap&Neurite_Matur is a multiplexed, cell-based-readout assay that uses rat primary cortical cells with measurements taken at 288.33 hours after chemical dosing in a microplate: 96-well plate.CCTE_Mundy_HCI_Cortical_Synap_Neur_Matur_NeuriteLength is one of eight components of the CCTE_Mundy_HCI_Cortical_Synap&Neurite_Matur assay. It measures synaptogenesis and neurite maturation related to neurite length using High Content Imaging of fluorescently labelled markers.[…] Using a type of morphology reporter, loss -of-signal activity can be used to understand developmental effects.
# (§2) Cells are plated onto 96 well plates and allowed 2 hr for attachment to the substrate. At days in vitro (DIV) 5, Cytosine Arabinoside (AraC) is added to arrest glial cell growth. Chemicals are dosed and a media change is performed at DIV 7 of differentiation and is continued through DIV 12 when the experiment is terminated. Cells are fixed with […] and Hoechst Dye. Cells are stained using Millipore Mouse anti-MAP2MAB3418 (1:800) and Millipore Rabbit anti-Synaptophysinsc-1750 (1:250) primary antibodies and Alexa Fluor-488 goat anti-mouse and AlexaFluor-546 goat anti-rabbit secondary antibodies to label neuronal cell nuclei, synapses and neurites. A Cellomics ArrayScan VTi HCS Reader is used for automated image acquisition and analysis of neurite outgrowth.
# [5] = CCTE_Mundy_HCI_Cortical_Synap_Neur_Matur_NeuriteSpotCountPerNeuron: CCTE's Synaptogenesis and Neurite Maturation Assay in rat cortical cells for Neurite Spot Count per Neuron Count, Mundy Lab (AID 2284215)
# Protocol: as §1, with “plate.CCTE_Mundy_HCI_Cortical_Synap_Neur_Matur_NeuriteSpotCountPerNeuron” for “plate.CCTE_Mundy_HCI_Cortical_Synap_Neur_Matur_NeuriteLength”, “number of neurite-associated synapses (synaptophysin puncta) per neuron” for “neurite length”
# as §2
# [6] = TAMU_PeakParms_SingleDonor1434_Chronotropy: Texas A&M University (TAMU) 1.5-hr Human Induced Pluripotent Stem Cell (iPSC)-derived Cardiomyocytes Calcium (Ca+2) Flux Assay for Cardiotoxicity: Chronotropy (changes in peak frequency) (AID 2284217); conditions: actives raise or lower the signal
# Outline: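 Beat rate, as mean Ca2+-flux peak frequency, was read from donor 1434 iPSC cardiomyocytes 90 min after exposure to 0.2–100 uM test chemical (0.5% DMSO). Wells that stopped beating were excluded; EC05 from bidirectional DMSO-referenced fitting.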
# [7] = CCTE_Mundy_HCI_Cortical_Synap_Neur_Matur_SynapseCount: CCTE's Synaptogenesis and Neurite Maturation Assay in rat cortical cells for Synapse Count, Mundy Lab (AID 2284218)
# Outline: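 Rat primary cortical cells in 96-well plates received AraC at DIV 5 and were dosed with chemicals at DIV 7 with media change, through DIV 12 (288.33 h). Synapses per neuron counted by high-content imaging of MAP2/synaptophysin/Hoechst staining, versus DMSO baseline.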
# [8] = CCTE_Mundy_HCI_Cortical_Synap_Neur_Matur_NeuriteCount: CCTE's Synaptogenesis and Neurite Maturation Assay in rat cortical cells for Neurite Count, Mundy Lab (AID 2284222);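 also: exposure from day 7 to day 12 in vitro with readout at day 12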
# Outline: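 Rat cortical neurons, 96-well; AraC DIV 5; chemical + media change DIV 7; end DIV 12. Fix PFA/Hoechst, anti-MAP2 + anti-synaptophysin IF. HCI neurite count vs DMSO baseline.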
# [9] = CCTE_Mundy_HCI_Cortical_Synap_Neur_Matur_CellBodySpotCount: CCTE's Synaptogenesis and Neurite Maturation Assay in rat cortical cells for Cell Body Spot Count, Mundy Lab (AID 2284223)
# Outline: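 Rat primary cortical cultures received AraC at DIV 5 to arrest glia, were dosed with chemical at DIV 7 with media change, and were fixed at DIV 12 (288.33 h). Synaptophysin puncta on MAP2-positive cell bodies per neuron were counted by high-content imaging versus DMSO.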
compound,measurement,setting,value
CC(=O)OCC=C(C)CCC=C(C)CCC=C(C)C,AC50,[1],33.2 µM (active)
same,AC50,[2],20 µM (active)
same,AC50,[3],37.9 µM (active)
NC(=O)c1c(Cl)cccc1Cl,outcome,[1],inactive
same,outcome,[2],inactive
same,outcome,[3],inactive
OCC(F)(OC(F)(F)C(F)(OC(F)(F)C(F)(F)C(F)(F)F)C(F)(F)F)C(F)(F)F (configuration not stated),AC50,[1],2.62 µM (active) and 5.68 µM (active)
same,AC50,[2],5.29 µM (active)
same,outcome,[2],inactive
same,AC50,[3],3.33 µM (active)
same,outcome,[3],inactive
c1ccc(Sc2ccccc2)cc1,outcome,[1],inactive
same,outcome,[2],inactive
same,outcome,[3],inactive
CC(C)(C)c1cccc(O)c1,outcome,[1],inactive
same,outcome,[2],inactive
same,outcome,[3],inactive
CC(=O)CCC=C(C)CCC=C(C)C,outcome,[1],inactive
same,AC50,[2],20 µM (active)
same,AC50,[3],31.7 µM (active)
COc1ccccc1NC(=O)CC(C)=O,outcome,[1],inactive
same,outcome,[2],inactive
same,outcome,[3],inactive
CC1=CC(C)C(C=O)C(C)C1 (configuration not stated) (tested in a mixture with another compound),outcome,[1],inactive
same,outcome,[2],inactive
same,outcome,[3],inactive
CCCCCCCC1CCCC1=O (configuration not stated),outcome,[1],inactive
same,AC50,[2],2.5 µM (active)
same,outcome,[3],inactive
C=C(F)C(=O)OC(C(F)(F)F)C(F)(F)F,outcome,[1],inactive
same,outcome,[2],inactive
same,outcome,[3],inactive
N#CCCNCCC#N,outcome,[4],inactive
same,outcome,[5],inactive
same,outcome,[6],inactive
same,outcome,[7],inactive
same,outcome,[8],inactive
same,outcome,[9],inactive
CCC(=O)OCC=Cc1ccccc1,outcome,[1],inactive
same,outcome,[2],inactive
same,outcome,[3],inactive
CC(=O)OC(C)(C)C1CC=C(C)CC1 (configuration not stated),outcome,[1],inactive
same,outcome,[2],inactive
same,outcome,[3],inactive
Nc1ccc(N)c([N+](=O)[O-])c1,outcome,[2],inactive
same,outcome,[3],inactive
c1ccc2scnc2c1,outcome,[4],inactive
same,outcome,[5],inactive
same,outcome,[7],inactive
same,outcome,[8],inactive
same,outcome,[9],inactive
OCCN1CCOCC1,outcome,[1],inactive
same,outcome,[2],inactive
same,outcome,[3],inactive
CC/C(=C(\c1ccccc1)c1ccc(OCCN(C)C)cc1)c1ccccc1,outcome,[6],inactive
CC1(C)[C@H](C=C(Cl)Cl)[C@H]1C(=O)OCc1cccc(Oc2ccccc2)c1,outcome,[1],inactive
same,outcome,[2],inactive
same,outcome,[3],inactive
O=C(O)C(F)(F)OC(F)(F)C(F)(F)OC(F)(F)C(F)(F)C(F)(F)C(F)(F)F,AC50,[1],22.1 µM (active)
same,outcome,[1],inactive
same,outcome,[2],inactive
same,outcome,[3],inactive
